Screens deposited in PubChem by National Center for Advancing Translational Sciences (NCATS).
Rows were chosen to be rich in hits. Some 3.5% of all compounds tested hit in one or more screens of this group.
Sm TGR inh = blocks Schistosoma mansoni thioredoxin glutathione reductase | Q962Y6 | purified TGR, DTNB reduction, TNB absorbance 405 nm | Potency, µM (top dose mostly 114 µM), inactives show at the top dose activity change, negative = inhibition, most hits filed as inhibitors | 360,000 tested, 3% active | AID 485364; further: potency means the concentration at half of the fitted maximal effect; on the % scale 0 is the no-effect control and ±100 the full control effect; nearly all actives have a fitted effect of over 60% in size
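Kinetic colorimetric format: TGR-catalysed, NADPH-driven DTNB reduction monitored via TNB absorbance. Enzyme dispensed at 20 nM; compound exposure 15 min at room temperature before reaction start.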
Tb PYK inh = inhibitors of Trypanosoma brucei pyruvate kinase. TbPYK enzyme, Kinase-Glo Plus ATP luminescence, 45 min. 410,000 tested, 0.12% active. Potency, µM (top dose mostly 76.8 µM), for the others: at the top dose activity, negative = inhibition, hits mostly inhibitors. Q57TT1. AID 624173; further: potency means the concentration at half of the fitted maximal effect; on the % scale 0 is the no-effect control and ±100 the full control effect; nearly all actives have a fitted effect of over 50% in size
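Enzyme and substrate buffer are dispensed first and compound is pin-transferred. ADP at 130 uM final then starts the reaction, which runs 45 min at room temperature. Detection reagent is added for 10 min before luminescence is imaged.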
Giardia FBPA inh-1 = Giardia lamblia aldolase inhibition | purified Giardia FBPA | Potency, µM (doses to about 59.6 µM), for inactives: top-dose activity, negative = inhibition, usual class: inhibitors | 290,000 tested, 0.71% active | AID 2451; further: potency means the concentration at half of the fitted maximal effect; on the % scale 0 is the no-effect control and ±100 the full control effect; nearly all actives have a fitted effect of over 55% in size
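Giardia FBPA (40 nM reagent) was preincubated 10 min at RT with compound (up to 57.5 uM final), then substrate plus GAPDH/TPI/NAD/arsenate coupling system with diaphorase/resazurin was added; resorufin fluorescence (525/598 nm) was read after 20 min.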
RE007 growth inh = less growth of the S. pombe RE007 Vpr strain. 360,000 tested, 0.21% active. S. pombe RE007 Vpr strain, BacTiter-Glo ATP luminescence, 24 h. Potency, µM (doses to about 92.2 µM), inactives show at the highest dose activity change, negative = less growth, most hits filed as inhibitors; active means well fitted falling curve with a large enough effect; inconclusive means small, poorly fitted or top-dose-only effect; inactive means no such curve, though single readings can be large or run the other way; further: potency means the concentration at half of the fitted maximal effect; on the % scale 0 is the no-effect control and ±100 the full control effect; nearly all actives have a fitted effect of over 50% in size
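Fission yeast strain RE007, carrying one chromosomally integrated HIV-1 vpr copy, was seeded at OD 0.01 in PMG+AL medium with 23 nL pinned compound. After 24 h at 30 °C and 99% humidity, viability was read by BacTiter-Glo luminescence.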
NS1 function inh = inhibitors of influenza NS1 protein function. 270,000 tested, 0.4% active. Potency, µM (series often up to 46.1 µM), for the others: at the top dose activity, positive = more growth; calls by dose curve; further: potency means the concentration at half of the fitted maximal effect; actives are rising curves; nearly all actives have a fitted effect of over 50% in size
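OD600 was taken as the measure of yeast growth restored by compound in an NS1-expressing S. cerevisiae strain. Cells had been washed out of glucose medium and diluted 1:100 into galactose -URA medium, pH 6.0.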
LmPK inh = blocks Leishmania mexicana pyruvate kinase activity; AID 1721; Q27686; purified LmPK, Kinase-Glo ATP luminescence, 1 h; Potency, µM (highest dose often 57.5 µM), for the others: at the top dose activity change, negative = inhibition, hits mostly inhibitors; 290,000 tested, 0.37% active; further: potency means the concentration at half of the fitted maximal effect; on the % scale 0 is the no-effect control and ±100 the full control effect
Target sequence (Q27686 whole entry, looked up): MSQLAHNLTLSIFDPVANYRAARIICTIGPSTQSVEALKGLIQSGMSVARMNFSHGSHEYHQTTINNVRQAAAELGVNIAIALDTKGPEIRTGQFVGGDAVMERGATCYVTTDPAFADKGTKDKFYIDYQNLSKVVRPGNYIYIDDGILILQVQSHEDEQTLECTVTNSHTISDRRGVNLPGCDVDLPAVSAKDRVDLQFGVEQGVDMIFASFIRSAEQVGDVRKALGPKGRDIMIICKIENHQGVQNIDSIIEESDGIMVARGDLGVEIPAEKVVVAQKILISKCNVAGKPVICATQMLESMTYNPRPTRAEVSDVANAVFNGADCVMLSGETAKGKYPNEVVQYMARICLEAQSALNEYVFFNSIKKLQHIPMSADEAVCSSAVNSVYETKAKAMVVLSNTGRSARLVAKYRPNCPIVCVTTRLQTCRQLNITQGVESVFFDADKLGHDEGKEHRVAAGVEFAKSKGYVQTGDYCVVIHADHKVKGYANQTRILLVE
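In 50 mM imidazole pH 7.2 with 7 mM MgCl2, LmPK (0.1 nM) turned over PEP (0.5 mM) and ADP (0.1 mM) for 1 h at room temperature. Luciferase read-out of ATP.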
LmPK confirm = Confirms inhibition of Leishmania mexicana pyruvate kinase. shares compounds with LmPK inh. purified LmPK, Kinase-Glo ATP luminescence, 1 h. Potency, µM (titrated, usually from 57.5 µM), for inactives: at the highest dose activity change, negative = inhibition, actives largely listed as inhibitors. 150 tested, 40% active;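 active means compounds giving a full or partial concentration-response curve, as inhibitors or activators; inconclusive means weak, top-dose-only or unclear curve responses; inactive means no response at any tested dose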
NS1 inh valid = influenza NS1 function inhibition validation; shares compounds with NS1 function inh; influenza NS1 function cell assay, 15-point titration; activity change, negative = inhibition, % at 32.9 µM; 1,400 tested, under 10 active; calls by dose curve; further: 0% is about no effect
Giardia growth = blocks growth of Giardia lamblia trophozoites; shares compounds with Giardia FBPA inh-1; Giardia lamblia trophozoite growth inhibition; Potency, µM (series often up to 57.5 µM), for inactives: at the highest dose activity change, negative = inhibition, usual class: inhibitors; 1,500 tested, 5% active; AID 2785;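 further: potency means the concentration at half of the fitted maximal effect; trophozoites exposed to compound for 48 h at 37 °C; on the % scale 0 is the no-effect control and ±100 the full control effect; nearly all actives have a fitted effect of over 70% in size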
Mammal cell tox = toxic to mammalian cells in Giardia aldolase counter-screen. Potency, µM (highest dose often 57.5 µM), inactives show at the top dose viability change, negative = toxicity, hits mostly inhibitors. shares compounds with Giardia FBPA inh-1. AID 2786. 1,500 tested, 4% active. mammalian cell viability counter-screen, qHTS;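 further: Chinese hamster ovary cells used as mammalian cytotoxicity surrogate; viability measured as cellular ATP by luminescence; potency means the concentration at half of the fitted maximal effect; compound exposure lasted 48 h before reading; on the % scale 0 is the no-effect control and ±100 the full control effect; nearly all actives have a fitted effect of over 60% in size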
Giardia FBPA inh-2 = confirmation of Giardia fructose-bisphosphate aldolase inhibitors; shares compounds with Giardia FBPA inh-1; purified Giardia aldolase enzyme activity, qHTS; Potency, µM (doses to about 57.5 µM), for the others: top-dose activity change, negative = inhibition, hits mostly inhibitors; 1,500 tested, 5% active; AID 2787; further: potency means the concentration at half of the fitted maximal effect; on the % scale 0 is the no-effect control and ±100 the full control effect; nearly all actives have a fitted effect of over 45% in size
Rabbit FBPA inh = selectivity test for Giardia aldolase inhibitors: rabbit aldolase. shares compounds with Giardia FBPA inh-1. Rabbit muscle FBPA enzyme inhibition, selectivity counter-screen. Potency, µM (top dose mostly 57.5 µM), without a hit: at the top dose activity, negative = inhibition, usual class: inhibitors. 1,500 tested, 4% active. AID 2794; further: potency means the concentration at half of the fitted maximal effect; on the % scale 0 is the no-effect control and ±100 the full control effect; nearly all actives have a fitted effect of over 60% in size
GAPDH coupling = counter-screen for Giardia aldolase inhibitors: GAPDH coupling enzyme; shares compounds with Giardia FBPA inh-1; GAPDH coupling enzyme counterscreen, biochemical, qHTS; Potency, µM (top dose mostly 57.5 µM), without a hit: at the top dose activity change, negative = inhibition, most hits filed as inhibitors; 1,500 tested, 6% active; AID 2795; further: potency means the concentration at half of the fitted maximal effect; on the % scale 0 is the no-effect control and ±100 the full control effect; nearly all actives have a fitted effect of over 55% in size
Starred values were filed as active, the others as inactive; ? = inconclusive; . = no result shown; [ ] = remark or other dose. Unless noted, the call rests on the fitted dose curve; in most records, active means well fitted curve in the direction sought with a large enough effect; inconclusive means small, poorly fitted or top-dose-only effect, or another doubt; inactive means no such curve, though single readings can be large; an effect the other way counts as inactive or inconclusive.

SMILES	Sm TGR inh	Tb PYK inh	Giardia FBPA inh-1	RE007 growth inh	NS1 function inh	LmPK inh	LmPK confirm	NS1 inh valid	others
O=c1c2ccccc2[se]n1-c1ccccc1	?	8.9µM*	7.9µM*	-21%	-28%	22µM*	13µM*	.	Giardia growth=20µM*;Mammal cell tox=?;Giardia FBPA inh-2=?;Rabbit FBPA inh=22µM*;GAPDH coupling=-6%
COc1ccc2[nH]c(=O)c(C(c3nnnn3CC3CCCO3)N3CCc4ccccc4C3)cc2c1 (stereo not drawn)	?	-5%	-29%	-8%	-2%	1%	.	.
Cc1c(Cl)c([N+](=O)[O-])nn1CC(=O)N1CCCC1	-13%	-1%	6%	10%	?	-3%	.	6
CCCN1C(C(=O)c2ccccc2)=C(OC(=O)C(C)(C)C)c2ccccc2S1(=O)=O	2%	-9%	.	.	.	.	.	.
O=C(NNC1CC(=O)N(c2ccccc2)C1=O)c1cccnc1 (stereo not drawn)	1%	-2%	-1%	-6%	6%	-1%	.	.
COc1ccc(/C=N/NC(N)=S)cc1OC(=O)c1cccc2ccccc12	11%	-2%	-1%	4%	2.2µM*	-1%	-1%	?
Cc1ccc(-n2[nH]c(C)c(/C=N/c3ccccn3)c2=O)cc1	-8%	3%	-4%	?	-5%	-20%	?	.
Cc1cc(NC(=O)c2ccccc2)ncc1NC(=O)c1ccco1	22µM*	?	?	?	?	14µM*	16µM*	-23
COc1ccc(CN2CCN(C(=O)CCC(=O)Nc3nnc(CC(C)C)s3)CC2)cc1F	-25%	-3%	12%	13%	2.2µM*	-3%	.	?
C[C@]12CC[C@@H]3c4cc(O)c(O)cc4CC[C@H]3[C@@H]1CC[C@@H]2O	?	?	16µM*	-15%[18.4 µM]	22%	0.56µM*	?	.	Giardia growth=7%;Mammal cell tox=-15%;Giardia FBPA inh-2=4µM*;Rabbit FBPA inh=?;GAPDH coupling=-29%
CCOC(=O)c1c(S(=O)(=O)N2CCCC(C(=O)Nc3cccc(Cl)c3)C2)c(C)n(C)c1C (stereo not drawn)	2%	0%	.	.	.	.	.	.
COc1cccc(CN2CCSCC2)c1	-1%	12%	?	80%	-4%	-6%	.	.
